Values without a mark were called inactive.
Key:
Settings in all cases: 60 µM; 5 days; temperature: 20 °C
[1] = test system: Meloidogyne hapla J2; experiment: proportion of mobile M. hapla J2 relative to DMSO control (fraction of DMSO control); higher = more viable, less nematicidal, active = 0.7 or less
Outline: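 About 25 M. hapla J2 were placed in each well of a 96-well plate in distilled water, and compound was pinned in to a final 60 µM with 0.6% v/v DMSO. The sealed plates were shaken at 200 rpm at 20 °C for 5 days, after which 2 µL of 1 M NaOH went into each well. Mobility was then scored under the microscope and divided by the mean value from DMSO-only wells on the same plate. Each plate held eight such DMSO wells, and two biological replicates were averaged.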

[2] = test system: Caenorhabditis elegans dauer (daf-2(e1370)); experiment: proportion of mobile C. elegans dauer larvae relative to DMSO control (fraction of DMSO control); higher = more viable, less nematicidal, active = 0.63 or less; extreme values may be limits of the assay
Outline: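 Compound was added by pinning to 60 µM final, giving 0.6% v/v DMSO, in 96-well plates containing about 20 C. elegans dauers per well in liquid NGM. These dauers came from synchronized larvae held on MYOB plates with E. coli OP50 for 48 h at 25 °C. Plates were sealed and shaken at 200 rpm at 20 °C for 5 days. Under a dissection microscope, the proportion of mobile worms was scored relative to DMSO wells, and two biological replicates were averaged.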

[3] = test system: Ditylenchus dipsaci; experiment: proportion of mobile D. dipsaci (mixed stage) relative to DMSO control (fraction of DMSO control); higher = more viable, less nematicidal, active = 0.86 or less; extreme values may be limits of the assay
Outline: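 Ditylenchus dipsaci nematodes were cultured on pea plants in Gamborg B-5 agar, then extracted into water through a filter funnel, and roughly 20 worms in distilled water were placed in each well of a 96-well plate. Compound was pinned in to a final concentration of 60 µM (0.6% v/v DMSO), and the sealed plates were shaken at 200 rpm for 5 days at 20 °C. Mobile worms were counted under the microscope after 2 µL of 1 M NaOH was added. Mobility is given relative to DMSO controls as the mean of two biological replicates.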

Structure (SMILES) | proportion of mobile M. hapla J2 [1] | proportion of mobile C. elegans dauer larvae [2] | proportion of mobile D. dipsaci [3]
O=C(CSc1nnc(-c2ccccc2Cl)o1)NCc1ccco1 | 0.961 | 1 | 1
O=C(CSc1nnc(-c2ccc(Cl)cc2Cl)o1)Nc1ccccn1 | 0.838 | 1 | 1
CN(C)C(=O)c1ccccc1-c1nc(-c2ccc(Cl)cc2)no1 | 0.963 | 1 | 1
COc1cccc(-c2nc(-c3ccccc3)no2)c1 | 1.04 | 0.861 | 1
Cc1cccc(OC(C)c2nc(-c3cccnc3)no2)c1 (configuration not stated) | 0.994 | 1 | 1
c1ccc(-c2nc(C3CCCCC3)no2)cc1 | 0.956 | 1 | 1
CCCc1ccc(-c2nc(-c3ccc(F)cc3)no2)cc1 | 1.01 | 0.714 | 1
COc1cccc(OCc2nc(-c3cccc(Br)c3)no2)c1 | 0.999 | 1 | 1
CC(C)(C)C(=O)Nc1ccccc1-c1nc(-c2ccncc2)no1 | 1 | 1 | 1
Clc1ccccc1-c1nc(-c2ccc3c(c2)OCO3)no1 | 0.983 | 1 | 1
Cc1cc(Cl)ccc1OCc1nc(-c2ccc(F)cc2)no1 | 0.859 | 1 | 1
O=C(Nc1ccccc1-c1nc(-c2ccncc2)no1)c1cccc(Cl)c1 | 1.04 | 1 | 1
CC(C)(C)c1ccc(OCc2nc(-c3ccncc3)no2)c(Br)c1 | 0.875 | 1 | 1
c1ccc(-c2nnc(SCc3cccnc3)o2)cc1 | 0.92 | 1 | 0.75 (active)
COc1cccc(NC(=O)c2ccccc2-c2nc(-c3ccc(F)cc3)no2)c1 | 0.822 | 1 | 1
COc1ccc(-c2noc(-c3cccc(C)c3)n2)cc1 | 1.08 | 0.889 | 1
COc1ccc(-c2noc(COc3ccccc3Cl)n2)cc1 | 1.04 | 1 | 1

Structure (SMILES) | proportion of mobile M. hapla J2 [1] | proportion of mobile C. elegans dauer larvae [2] | proportion of mobile D. dipsaci [3]
Cc1ccc(NC(=O)CSc2nnc(-c3ccccc3)o2)cc1C | 0.983 | 1 | 1
CC(Oc1ccc(Br)cc1)c1nc(-c2ccncc2)no1 (configuration not stated) | 0.719 | 0 (active) | 1
Clc1ccc(CSc2nnc(-c3ccccc3)o2)cc1Cl | 1.01 | 1 | 1
CC(C)Oc1cccc(-c2nc(-c3ccccn3)no2)c1 | 1.01 | 0.667 | 1
COc1ccc(-c2noc(-c3ccccc3C(=O)Nc3cccc(C)c3C)n2)cc1 | 0.912 | 1 | 1
Fc1ccc(-c2noc(-c3ccc(F)cc3)n2)cc1 | 1.01 | 1 | 1
O=C(CSc1nnc(-c2ccncc2)o1)Nc1cccc(Cl)c1Cl | 0.818 | 1 | 1
COc1cccc(-c2nnc(SCc3ccccc3C)o2)c1 | 1.01 | 1 | 1
Cc1ccc(-c2nc(-c3ccc(F)cc3)no2)cc1 | 1.04 | 0 (active) | 0.708 (active)
CCOc1ccccc1-c1nnc(SCC(=O)c2ccccc2)o1 | 1.01 | 1 | 1
COc1cccc(-c2nnc(SCC(=O)Nc3cccc(C(F)(F)F)c3)o2)c1 | 1.01 | 1 | 1
Cc1c(C)n(C(=O)CSc2nnc(-c3ccccc3)o2)c2ccccc12 | 0.982 | 1 | 1
Cc1ccc(NC(=O)CSc2nnc(-c3ccco3)o2)cc1Br | 1.03 | 1 | 1
N#Cc1ccc(CSc2nnc(-c3ccco3)o2)cc1 | 0.607 (active) | 1 | 1
COc1ccc(-c2noc(-c3cccc(F)c3)n2)cc1 | 1 | 1 | 1
COc1ccc(Cl)cc1NC(=O)CSc1nnc(-c2ccncc2)o1 | 0.98 | 1 | 1
Brc1ccc(CSc2nnc(-c3ccncc3)o2)cc1 | 1.01 | 1 | 1

From the supplement of paper PMC11219838
